Shown are actives, neighbours in structure and some others; about 8.5% of the full set was active somewhere.
Sfp inh = qHTS Assay for Inhibitors of Bacillus subtilis Sfp phosphopantetheinyl transferase (PPTase). 4'-phosphopantetheinyl transferase ffp (Bacillus subtilis), Q9F4F7. Biochemical Sfp PPTase activity, qHTS. Potency, µM, most hits filed as inhibitors. actives 3.5% (n = 310,000). AID 1490, 2009;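 further: the enzyme is Sfp with the accession as filed and its product quenches rhodamine fluorescence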
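Fluorescence-quenching assay with 15 nM Sfp, 5 uM rhodamine-CoA and 12.5 uM BHQ-2-labelled ybbR peptide in pH 7.6 Hepes/MgCl2 buffer. Enzyme was pre-incubated with compound for 15 min at room temperature. Rate was taken from the 30-min fluorescence change (525/598 nm).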
GoLoco inh red = qHTS Assay for Inhibitors of RGS12 GoLoco Motif Activity (Red Fluorophore); Guanine nucleotide-binding protein G(i) subunit alpha-1 (Homo sapiens), P63096; Gai1:RGS12 GoLoco peptide FP, rhodamine, 10 min; Potency, µM (series often up to 61.6 µM), most hits filed as inhibitors; actives 0.44% (n = 230,000); AID 880, 2007; active means well fitted inhibition curve with a large enough effect, not every such curve was filed as active; inactive means no such curve, though single readings can be large or run the other way; further: nearly all actives have a fitted effect of over 30% in size
Target sequence (P63096 whole entry, looked up): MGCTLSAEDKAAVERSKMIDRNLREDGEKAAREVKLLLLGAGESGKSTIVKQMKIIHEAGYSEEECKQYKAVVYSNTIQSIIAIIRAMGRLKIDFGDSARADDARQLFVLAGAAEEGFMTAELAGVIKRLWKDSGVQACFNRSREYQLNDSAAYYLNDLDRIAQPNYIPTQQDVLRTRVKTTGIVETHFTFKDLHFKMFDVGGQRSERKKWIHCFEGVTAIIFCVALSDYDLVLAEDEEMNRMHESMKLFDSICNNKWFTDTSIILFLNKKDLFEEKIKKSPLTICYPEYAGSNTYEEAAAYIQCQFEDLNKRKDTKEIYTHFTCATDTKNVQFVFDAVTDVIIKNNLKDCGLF
NPSR antagonist = qHTS Assay for Antagonists of the Neuropeptide S Receptor: cAMP Signal Transduction; actives 1% (n = 220,000); Q6W5P4; Potency, µM (highest dose often 38.3 µM), actives largely listed as inhibitors; CHO-NPSR cells, cAMP TR-FRET, antagonist mode; further: nearly all actives have a fitted effect of over 50% in size
Coupling enz = qHTS Assay for Inhibitors of Fructose-1,6-bisphosphate Aldolase from Giardia Lamblia: Coupling assay counterscreen; activity change, negative = inhibition, % at 58.2 µM, hits read low; coupling enzyme system counterscreen, AmpLite Red fluorescence; actives 0.67% (n = 290,000); in the data active means activity change below about -30%
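Final compound at 57.5 uM, incubated 10 min at RT with coupling enzyme reagent (glyceraldehyde-3-phosphate), then 20 min with substrate and AmpLite Red detection. Fluorescence read at 525/598 nm; tests interference with the coupling assay, not aldolase inhibition.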
KDM4E inh = qHTS Assay for Inhibitors of Human Jumonji Domain Containing 2E (JMJD2E) | Lysine-specific demethylase 4E (Homo sapiens), B2RXH2 | JMJD2E catalytic domain, FDH-coupled NADH fluorescence (FDH is formaldehyde dehydrogenase) | Potency, µM (top dose mostly 57.1 µM), hits mostly inhibitors | actives 1.6% (n = 230,000) | AID 2147, 2009; active means well fitted inhibition curve with a large enough effect, not every such curve was filed as active; inconclusive means small, poorly fitted or top-dose-only effect, or another doubt; inactive means no such curve, though single readings can be large or run the other way; further: nearly all actives have a fitted effect of over 50% in size
Target sequence (B2RXH2 1-337 limits assumed): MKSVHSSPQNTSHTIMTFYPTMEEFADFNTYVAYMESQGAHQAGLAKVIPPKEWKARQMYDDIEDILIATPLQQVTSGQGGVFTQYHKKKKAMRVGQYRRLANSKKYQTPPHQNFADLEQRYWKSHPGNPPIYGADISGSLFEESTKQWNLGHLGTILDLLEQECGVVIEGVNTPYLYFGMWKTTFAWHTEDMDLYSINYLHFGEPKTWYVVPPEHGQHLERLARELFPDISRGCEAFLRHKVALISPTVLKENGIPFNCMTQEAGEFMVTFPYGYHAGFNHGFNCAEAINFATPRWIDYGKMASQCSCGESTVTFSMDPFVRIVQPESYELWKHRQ
ALDH1A1 inh = qHTS Assay for Inhibitors of Aldehyde Dehydrogenase 1 (ALDH1A1). actives 7.3% (n = 220,000). Purified ALDH1A1, NADH fluorescence, propionaldehyde substrate. AID 1030, 2008. Potency, µM (titrated, usually from 75.3 µM), actives largely listed as inhibitors. Aldehyde dehydrogenase 1A1 (Homo sapiens), P00352; active means well fitted inhibition curve with a large enough effect, not every such curve was filed as active; inconclusive means small, poorly fitted or top-dose-only effect, or another doubt; inactive means no such curve, though single readings can be large or run the other way
Each line names hits and unclear results; the compound was inactive in the other large screens; ! = not active in a repeat. Unless noted, the call rests on the fitted dose curve; in most records, active means well fitted curve in the direction sought with a large enough effect; inconclusive means small, poorly fitted or top-dose-only effect, or another doubt; inactive means no such curve, though single readings can be large; an effect the other way counts as inactive or inconclusive.

Cc1ccc(S(=O)(=O)NCC(=O)NC2CC2)cc1	none (no result: GoLoco inh red, NPSR antagonist, Coupling enz, KDM4E inh, ALDH1A1 inh)
CN1CCN(c2ccccc2NC(=O)c2cc3c(s2)-c2ccccc2OC3)CC1	Sfp inh 79µM, NPSR antagonist inconclusive, KDM4E inh inconclusive (no result: ALDH1A1 inh)
COCCCn1c(SCC(=O)c2ccccc2)nc2ccccc2c1=O	ALDH1A1 inh inconclusive
COc1ccc(S(=O)(=O)NCC(=O)N(CC(=O)NCc2ccco2)Cc2ccc(F)cc2)cc1	none (no result: GoLoco inh red, NPSR antagonist, KDM4E inh, ALDH1A1 inh)
O=C(CN1CCOCC1)Nc1ccccc1-c1ccccc1	ALDH1A1 inh 14.1µM
CCCCN(C)CCNC(=O)CN1C(=O)CSc2ccc(S(=O)(=O)N3CCOCC3)cc21	none (no result: GoLoco inh red, NPSR antagonist, Coupling enz, KDM4E inh, ALDH1A1 inh)
Cc1ccc(-n2c(C)cc(/C=N/Nc3ccc([N+](=O)[O-])cn3)c2C)cc1	GoLoco inh red 3.5µM, ALDH1A1 inh 10µM
CCN(CC)C(=O)Cn1cc(C(=O)C(=O)N2CC=C(c3ccccc3)CC2)c2ccccc21	ALDH1A1 inh inconclusive
CCN(CC)S(=O)(=O)c1ccc(N2CCCC2)c(NC(=O)Cc2ccc(OC)cc2)c1	ALDH1A1 inh 1.12µM
CC(=O)NS(=O)(=O)c1ccc2sc(C)nc2c1	Sfp inh 79.4µM, ALDH1A1 inh inconclusive
O=C(c1ccc2c(=O)n(Cc3ccccc3)c(=S)[nH]c2c1)N1CCOCC1	none (no result: GoLoco inh red, NPSR antagonist, KDM4E inh, ALDH1A1 inh)
CCCc1cc(=O)[nH]c(SCCCCN2C(=O)c3ccccc3C2=O)n1	ALDH1A1 inh inconclusive
CCn1c2ccccc2n2c(=O)c(=O)n(CC(=O)Nc3ccc(C(C)C)cc3)nc12	Sfp inh inconclusive, ALDH1A1 inh inconclusive
Cc1ccc(SCC(=O)N/N=C/c2ccco2)cc1	none (no result: GoLoco inh red, NPSR antagonist, KDM4E inh, ALDH1A1 inh)
CCOc1cccc(/C=N/NC(=S)Nc2ccccc2[N+](=O)[O-])c1O	KDM4E inh inconclusive
C=C1C(=O)O[C@@H]2[C@H]3O[C@]3(C)CC/C=C(\C)CC[C@@H]12	ALDH1A1 inh 12.6µM (no result: NPSR antagonist, Coupling enz, KDM4E inh)
CCOC(=O)C1=C(COC(=O)c2ccc(Br)o2)NC(=O)NC1C (stereo not given)	none (no result: GoLoco inh red, NPSR antagonist, KDM4E inh, ALDH1A1 inh)
COc1ccc(NC(=O)CNc2cc(S(=O)(=O)N3CCOCC3)ccc2NCC2CCCO2)cc1 (stereo not given)	ALDH1A1 inh 7.1µM
CN1C(=O)CSc2ccc(NC(=O)NCCC3=CCCCC3)cc21	ALDH1A1 inh 7.9µM
Cc1cc2c(C)cc(=O)[nH]c2cc1NC(=O)CCl	KDM4E inh inconclusive, ALDH1A1 inh inconclusive
CCN(CC)c1ccc(S(=O)(=O)N2CCOCC2)cc1NC(=O)CSC(=S)N1CCCC1	Sfp inh 25µM (no result: GoLoco inh red, NPSR antagonist, KDM4E inh, ALDH1A1 inh)
Cc1ccc(-c2nnc(-n3nc(C)cc3C)c3ccccc23)cc1	none
COc1ccc(-n2nc(C(=O)NCC(=O)N3CCC(C)CC3)c3ccccc3c2=O)c(OC)c1	none (no result: GoLoco inh red, NPSR antagonist, KDM4E inh, ALDH1A1 inh)
CC(C)(C)c1ccc(OC(=O)c2ccc(-n3cncn3)nc2)cc1	none
COC(=O)c1c(NC(=O)/C=C/C(=O)O)sc(C)c1-c1ccc(C)c(C)c1	ALDH1A1 inh inconclusive
Cc1cccc(NC(=O)CSc2nc3ccccc3o2)c1	none
Cc1nnc(C)c2c(C)n(C(C)c3ccccc3)c(C)c12 (stereo not given)	Sfp inh inconclusive, NPSR antagonist inconclusive, Coupling enz -33, KDM4E inh inconclusive
CC1(C)Cc2nc3oc4c(=S)nc[nH]c4c3cc2CO1	Sfp inh 22µM, NPSR antagonist inconclusive, KDM4E inh inconclusive, ALDH1A1 inh 3.2µM
CN(C)c1ncc2nc(-c3ccccc3)c(=O)n(CCc3ccccc3)c2n1	ALDH1A1 inh inconclusive (no result: NPSR antagonist, KDM4E inh)
Cc1sc2ccccc2[n+]1CCC(=O)O	none (no result: Sfp inh, NPSR antagonist, Coupling enz, KDM4E inh)
Cc1cc(C)nc(NN2C(=O)/C(=C/c3ccccc3)SC2=S)n1	Sfp inh 31.6µM, KDM4E inh inconclusive, ALDH1A1 inh inconclusive
O=C(CCl)Nc1cc2[nH]c(=O)[nH]c2cc1Br	ALDH1A1 inh 2µM
O=C(COc1ccccc1[N+](=O)[O-])N/N=C/c1ccccn1	Sfp inh 50.1µM, ALDH1A1 inh inconclusive
O=C(c1ccc(NC(=S)Nc2ccc(Cl)c(Cl)c2)cc1)N1CCCC1	Sfp inh inconclusive, ALDH1A1 inh inconclusive
CC1(C)CC(=O)C2=C(C1)OC1=C(C(=O)CC(C)(C)C1)C2c1cc([N+](=O)[O-])cc([N+](=O)[O-])c1O	Sfp inh 11µM, Coupling enz -36
COc1cc(/C=C2/C(=N)N3C(=NC2=O)SN=C3S(C)(=O)=O)ccc1OS(=O)(=O)c1ccc(C)cc1	none (no result: GoLoco inh red, NPSR antagonist, KDM4E inh, ALDH1A1 inh)
Cc1nc2nc(CNC(=O)OC(C)(C)C)nn2c(C)c1CCC(=O)Nc1ccc2c(c1)OCO2	none (no result: GoLoco inh red, NPSR antagonist, Coupling enz, KDM4E inh, ALDH1A1 inh)
CC1(C)CC(=O)C2=C(C1)OC(N)=C(C#N)C21C(=O)N(Cc2ccccc2Cl)c2ccccc21 (stereo not given)	NPSR antagonist inconclusive, ALDH1A1 inh 2.8µM
O=C(/C=C/c1ccccn1)c1cc(Br)ccc1O	Sfp inh inconclusive, NPSR antagonist inconclusive, KDM4E inh inconclusive, ALDH1A1 inh 22µM
Cc1csc(NC(=O)C2CC(=O)N(c3ccc(C)c(C)c3)C2)n1 (stereo not given)	none (no result: GoLoco inh red, NPSR antagonist, KDM4E inh, ALDH1A1 inh)
Cn1cc(/C=C2\SC(=O)NC2=S)c2ccccc21	Sfp inh 31.6µM, ALDH1A1 inh 1.41µM
O=C(/C=C/c1ccc(S(=O)(=O)N2CCOCC2)cc1)NC(=S)Nc1ccc(Cl)cc1Cl	ALDH1A1 inh 1.1µM
Cc1cccc(S(=O)(=O)Nc2cccc(-c3cn4ccsc4n3)c2)c1	ALDH1A1 inh 10µM
COc1ccc2oc(=O)c(-c3csc(Nc4ccc(O)cc4)n3)cc2c1	Sfp inh 25µM
CC1=C(/C=C/C(C)=C/C=C/C(C)=C/C=C/C=C(C)/C=C/C=C(C)/C=C/C2=C(C)C(=O)CCC2(C)C)C(C)(C)CCC1=O	none (no result: NPSR antagonist)
O=S(=O)(NC(=S)NC1CCCCC1)c1ccccc1	Sfp inh inconclusive, ALDH1A1 inh 22µM
COc1ccc(-c2cc(C3CCN(C(=O)OC(C)(C)C)CC3)[nH]n2)cc1	none
COc1cc(/C=N/NC(=O)COc2ccc(-n3cnnn3)cc2)ccc1OCC(N)=O	none
Cc1cc(=O)[nH]c(NN=C2CCC(C(C)(C)C)CC2)n1 (stereo not given)	Sfp inh 50.1µM, ALDH1A1 inh inconclusive
Cc1cccc(N2C(=O)CC(N3CCN(c4cccc(C(F)(F)F)c4)CC3)C2=O)c1 (stereo not given)	ALDH1A1 inh 28.2µM
CC1=C/C(=C/N(C)c2ccccc2)C(=O)S1	Sfp inh 28µM, ALDH1A1 inh 20µM
COc1ccccc1NS(=O)(=O)c1cc(NC(=O)C2CCCC2)ccc1N1CCOCC1	Sfp inh 20µM, ALDH1A1 inh 10µM

Assay outcomes deposited in PubChem by National Center for Advancing Translational Sciences (NCATS).
